Screening data from PubChem.
The list is not random: actives were taken first. Their share in the collection is about 5.6%.
RORgamma inh: inhibitors of mouse ROR gamma transcriptional activity; P51450; Drosophila S2 Gal4-RORgamma UAS-luciferase reporter, 20 h; Potency, µM (top dose mostly 53.6 µM), usual class: inhibitors; 310,000 tested, 5.4% active; AID 2551; also: nearly all actives have a fitted effect of over 60% in size
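Using a luciferase readout, inhibitors were identified by reduced reporter activity in Drosophila cells coexpressing a copper-inducible Gal4–ROR gamma fusion and UAS-driven Photinus luciferase, incubated 20 hr after 700 uM copper sulfate.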
CtBP-E1A inh: CtBP/E1A binding inhibition. 340,000 tested, 0.49% active. AlphaScreen GST-E1A/His-CtBP binding, 1536-well; active compounds read low. activity change, % (test concentration not listed); in the data active = activity change below about -65%; inconclusive = mostly about -30% to -63%
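Steps: dispense buffer (Tris pH 8.0, NaCl 300 mM, TCEP 1 mM, BSA, Tween 20); add 5X protein mix (GST-E1A, His-CtBP, 125 nM each); pin 23 nL compound; 2 h at 37 °C, dark; add 5X beads (50 ug/mL); 1 h; read.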
Six1-Eya2 inh: Six1/Eya2 interaction inhibition | AlphaScreen GST-Six1/His-Eya2 binding, biochemical; active compounds read low | activity change, % (concentration not given with the values) | 360,000 tested, 0.56% active | AID 651725; in the data active = activity change below about -65%; inconclusive = mostly about -30% to -63%
Target sequence (O00167 whole entry, looked up): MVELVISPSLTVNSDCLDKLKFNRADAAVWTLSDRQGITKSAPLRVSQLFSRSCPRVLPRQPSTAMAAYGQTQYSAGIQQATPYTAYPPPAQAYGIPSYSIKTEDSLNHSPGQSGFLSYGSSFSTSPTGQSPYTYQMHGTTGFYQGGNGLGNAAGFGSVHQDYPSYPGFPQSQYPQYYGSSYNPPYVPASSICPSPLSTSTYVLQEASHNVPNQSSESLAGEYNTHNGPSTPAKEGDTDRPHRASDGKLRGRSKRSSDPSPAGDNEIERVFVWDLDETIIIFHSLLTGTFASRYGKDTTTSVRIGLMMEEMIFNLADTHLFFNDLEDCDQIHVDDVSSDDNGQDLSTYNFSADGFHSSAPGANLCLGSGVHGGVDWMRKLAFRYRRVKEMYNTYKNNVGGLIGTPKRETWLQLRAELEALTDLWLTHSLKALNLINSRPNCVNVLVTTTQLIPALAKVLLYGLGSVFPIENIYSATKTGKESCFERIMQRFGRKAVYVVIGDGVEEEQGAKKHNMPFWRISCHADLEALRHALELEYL
Target sequence (Q15475 whole entry, looked up): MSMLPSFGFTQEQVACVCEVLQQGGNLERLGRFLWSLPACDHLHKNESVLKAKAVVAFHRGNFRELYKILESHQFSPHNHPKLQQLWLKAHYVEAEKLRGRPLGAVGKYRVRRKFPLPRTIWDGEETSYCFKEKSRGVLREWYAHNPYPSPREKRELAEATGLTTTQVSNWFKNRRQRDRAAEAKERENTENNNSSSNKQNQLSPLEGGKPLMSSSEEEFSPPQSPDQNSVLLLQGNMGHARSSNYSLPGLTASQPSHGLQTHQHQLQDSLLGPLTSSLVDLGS
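Compounds are tested against tagged Six1 and Eya2 proteins bridged by glutathione donor and nickel acceptor beads; after a one-hour incubation at 37 °C without light, AlphaScreen emission is recorded.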
PKM2 act: increases activity of human pyruvate kinase M2; P14618; purified PKM2, Kinase-Glo ATP luminescence, activation; response scale: 0% is enzyme alone, no compound; Potency, µM (doses to about 57.5 µM), usual class: activators; 260,000 tested, 0.34% active; AID 1631; also: nearly all actives have a fitted effect of over 55% in size
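Purified hPK-M2 (>95%) run at intermediate activity with 0.1 mM ADP and 0.5 mM PEP in 50 mM imidazole pH 7.2, KCl, MgCl2; 1 h room temperature. ATP formed read by Kinase-Glo luminescence; normalized to uninhibited and no-enzyme controls.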
VP16 counter: inhibits Gal4-VP16 luciferase reporter, ROR gamma counter-screen; AID 2546; 310,000 tested, 3.5% active; Drosophila S2 Gal4-VP16 UAS-luciferase, luminescence, 20 h; Potency, µM (series often up to 53.6 µM), actives largely listed as inhibitors;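 also: Gal4-VP16 expression switched on by copper sulfate through the metallothionein promoter; nearly all actives have a fitted effect of over 50% in size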
Each line names hits and unclear results; the compound was inactive in the other large screens. Unless noted, calls follow the shape of the dose curve; as a rule, active = well fitted curve in the direction sought with a large enough effect; inconclusive = small, poorly fitted or top-dose-only effect, or another doubt; inactive = no such curve, though single readings can be large; an effect the other way counts as inactive or inconclusive.

C=CC[n+]1ccc(/C=C2\C=Cc3cc(C)ccc3N2CC)c2ccccc21	RORgamma inh 1.3µM, Six1-Eya2 inh -73, VP16 counter 1.3µM
Cn1c(C(C#N)C(=O)c2sc3ccccc3c2Cl)nc2ccccc21 (stereo unspecified)	RORgamma inh 1.78µM, VP16 counter 4.47µM
CC(C)c1nc2sc3c(c2c(=O)[nH]1)CC(C)(C)OC3	none (no result: PKM2 act)
COc1ccc(C(=O)Nc2cc3c(cc2N2CCCCC2)n(C)c(=O)n3C)cc1OC	RORgamma inh 3.5µM (no result: PKM2 act)
O=C1CCC(C(=O)Nc2cccc(Br)c2)N1 (stereo unspecified)	none
Cc1ccc(-n2c(C)cc(/C=N/NC(=O)c3ccncc3)c2C)c(C)c1	none
O=C(NCCc1ccccc1)C1CCC(=O)N(Cc2ccc(Cl)cc2)C1 (stereo unspecified)	none
O=C(NNc1nc2c(F)cc(F)cc2s1)C1=COCCO1	RORgamma inh 8.91µM
Cn1c(C23CC4CC(CC(C4)C2)C3)n[nH]c1=S	RORgamma inh 5µM, VP16 counter 8.9µM
O=C(NN=Cc1c(O)ccc2ccccc12)c1ccc2c(c1)OCO2	none (no result: RORgamma inh, PKM2 act, VP16 counter)
COCCNC(=S)NC(=O)CC12CC3CC(CC(C3)C1)C2	RORgamma inh 2.5µM, VP16 counter inconclusive
Cc1ccc(F)c(S(=O)(=O)NC(=O)C2(C)CCN2C(=O)CCc2ccccc2)c1 (stereo unspecified)	none (no result: RORgamma inh, PKM2 act, VP16 counter)
COc1cccc(-c2coc3cc4oc(=O)c(CCC(=O)O)c(C)c4cc23)c1	CtBP-E1A inh -67, Six1-Eya2 inh -77, VP16 counter 13µM (no result: PKM2 act)
CCOC(=O)N/N=C/c1ccc(N2CCOCC2)s1	none
CCOc1ccc(NC(=S)N2CCN(S(=O)(=O)c3ccc(OC)cc3)CC2)cc1	none
CCCSCCCNC(=O)c1ccc(NC(=O)C2=CSCCO2)cc1	none (no result: PKM2 act)
O=S(=O)(c1ccc(S(=O)(=O)N2CCCC2)cc1)N1CCCCCC1	none
O=S(=O)(/N=C(/NC(=S)Nc1ccccc1)c1ccccc1)c1ccc(Cl)cc1	RORgamma inh inconclusive, VP16 counter inconclusive
COc1cccc(CNC(=O)c2ccc(C)c(S(=O)(=O)N3CCCCC3)c2)c1	none (no result: RORgamma inh, PKM2 act, VP16 counter)
Cc1ccc(N2C(=O)C3C4C=CC(CNC(=S)N5CCN(c6ccccc6)CC5)(O4)C3C2=O)cc1 (stereo unspecified)	RORgamma inh 10µM, PKM2 act inconclusive, VP16 counter inconclusive (no result: CtBP-E1A inh)
CSCC[C@H](NC(=O)OC(C)(C)C)C(=O)N1CCC(C(=O)N[C@@H](C)C(=O)NCc2ccc(F)cc2)CC1	none
[O-]/C(=C(\C(=S)Nc1cccc2ccccc12)[n+]1ccccc1)c1ccc(Cl)s1	RORgamma inh 20µM, VP16 counter inconclusive
CC(=O)OCC1OC(Oc2cc(OC(C)=O)c3c(=O)cc(-c4ccc(OC(C)=O)c(OC(C)=O)c4)oc3c2)C(OC(C)=O)C(OC(C)=O)C1OC(C)=O (stereo unspecified)	RORgamma inh 25µM, VP16 counter 16µM (no result: CtBP-E1A inh, Six1-Eya2 inh, PKM2 act)
CCC(C)NC(=S)Nc1ccc2nc(N3CCOCC3)cc(C)c2c1 (stereo unspecified)	RORgamma inh 10µM, VP16 counter inconclusive (no result: CtBP-E1A inh, PKM2 act)
O=C(Nc1ccc(F)cc1)c1nc(S(=O)(=O)Cc2ccccc2)ncc1Cl	VP16 counter 7.9µM (no result: PKM2 act)
NS(=O)(=O)c1ccc(S(=O)(=O)N2CCN(C3CCCC3)CC2)cc1	none
COc1ccc(C(=O)/C=C/c2ccc(OC)c(CN3CCOCC3)c2)cc1	RORgamma inh inconclusive, CtBP-E1A inh inconclusive, VP16 counter inconclusive
COc1cc(OC)c(NC(=O)C2CCN(S(=O)(=O)c3ccc4c(c3)CC(C)N4C(C)=O)CC2)cc1Cl (stereo unspecified)	RORgamma inh inconclusive (no result: CtBP-E1A inh)
Cc1nc2n(n1)C(O)c1cc([N+](=O)[O-])ccc1S2 (stereo unspecified)	none (no result: CtBP-E1A inh, Six1-Eya2 inh)
CC(C)c1c(O)ccc2c1CCC1C(C)(C)CCC[C@@]21C (stereo partly specified)	RORgamma inh inconclusive, VP16 counter 10µM (no result: CtBP-E1A inh, Six1-Eya2 inh, PKM2 act)
COc1cc2cc3c4c(cc(OC)c(OC)c4c2cc1OC)CCN3C	RORgamma inh 2.82µM (no result: CtBP-E1A inh, Six1-Eya2 inh, PKM2 act)
COc1cccc([C@@H]2Oc3ccc(Br)cc3C(=O)[C@H]2O)c1	none (no result: CtBP-E1A inh, Six1-Eya2 inh, PKM2 act)
Cc1cnc(NC(=O)c2sc3ccccc3c2Cl)s1	RORgamma inh 2µM, VP16 counter 5µM
Cc1cc2ncn(CC(C)C)c2cc1C	RORgamma inh 7.9µM, VP16 counter inconclusive
CCOC(=O)[C@H]1[C@H]2COc3ccccc3[C@@H]2N2C(=O)CN(Cc3ccc(C)cc3)C(=O)[C@@]12C	none (no result: RORgamma inh, PKM2 act, VP16 counter)
COc1ccc(CN(C)C(=S)Nc2ccc(Cl)cc2)cc1	RORgamma inh 10µM, VP16 counter inconclusive
Clc1ccc(OCc2noc(-c3ccsc3)n2)c(Cl)c1	none
